These results are taken from PubChem BioAssay (NCATS).

Results filed as inconclusive are left out. A call without a number means that no potency is given here. Calls of active or inactive are those of the source. The call rests on the fitted dose curve; tested in HEK293 reporter line.
Potency means the concentration at half of the fitted maximal effect.

A short description of the first assay: qHTS for Inhibitors of the Functional Ribonucleoprotein Complex (vRNP) of Lassa (LASV) Arenavirus: LASV Primary Screen - GLuc reporter signal (AID 1347082). Further: nearly all actives have a fitted effect of over 60% in size. As to conditions: LASV minigenome vRNP, Gaussia luciferase reporter; series mostly up to 57.5 µM. On the technique in general: In qHTS, concentration-response curves come from the screen itself.
Regarding `O=C(CCCCO)CCCCCCCC[C@H]1N[C@H](CO)[C@H](O)[C@@H]1O[C@@H]1O[C@H](CO)[C@@H](O)[C@H](O)[C@H]1O`, the Potency result was “inactive”.
The same measure, in the same setting: next, `C=C[C@@]1(C)CC(=O)[C@]2(O)[C@@]3(C)[C@@H](O)CCC(C)(C)[C@@H]3[C@H](OC(C)=O)[C@H](O)[C@@]2(C)O1`: “inactive”; `CC[C@H](C)/C=C(C)/C=C/C(=O)Cc1cc(O)c(C)c(O)c1C=O`: “inactive”.
Same read-out and setting: next, `CC(C)=CCC/C(C)=C/COc1c2ccoc2cc2oc(=O)ccc12`: “inactive”.
For the compound `C[N+](C)(C)C[C@H](O)CC(=O)[O-]`, the Potency entry is “inactive”.
Regarding `O=C1Nc2ccc(Cl)cc2C(C#CC2CC2)(C(F)(F)F)O1` (stereo not given), the Potency entry is “inactive”.
Turning to `COc1cc2c(c(OC)c1CC=C(C)C)C[C@H](c1ccc(O)cc1O)CO2`, the Potency entry is “inactive”.
Take `CC(C)COC(=O)c1ccccc1`: the Potency result is “inactive”.
Still for that read-out and setting: next, `COc1cc(/C=C/C(=O)OC[C@H]2O[C@H](OC3(CO)OC(CO)C(O)C3O)[C@H](O)[C@@H](O)[C@@H]2O)ccc1O` (stereo not given in full): “inactive”; `CCCCCc1cccc(=O)o1`: “inactive”.
As to `O=c1c(O)c(-c2ccccc2O)oc2cc(O)cc(O)c12`, the Potency result was “inactive”.
Same read-out and setting: under `COC(C)(C)[C@@H](O)COc1c2ccoc2cc2oc(=O)ccc12` stands “inactive”.
Same read-out and setting: under `Cc1cc(O)cc(O[C@H]2OC(CO)[C@H](O)[C@@H](O)[C@H]2O)c1` (stereo not given in full) stands “inactive”.
Still for that read-out and setting: under `C#CCCC[C@@H]1OC(=O)CNC(=O)C([C@@H](C)CC)NC(=O)[C@@H]2CCCN2C(=O)C([C@@H](C)CC)OC(=O)[C@H](Cc2ccccc2)N(C)C(=O)[C@H](C(C)C)NC(=O)C1(C)C` (stereo not given in full) stands “inactive”.
Consider `COC(=O)[C@@]1(C)CC[C@]2(C)CC[C@@]3(C)C(=CC(=O)C4[C@@]5(C)CC[C@H](O)C(C)(C)[C@@H]5CC[C@]43C)[C@H]2C1` (stereo not given in full), for which the Potency entry was “inactive”.
Still for that read-out and setting: next, `CC1(C)OC(=O)C=C[C@]2(C)[C@H]3CC[C@@]4(C)[C@H](c5ccoc5)OC(=O)[C@H]5O[C@]54[C@]3(C)C(=O)C[C@@H]12`: “inactive”; `N#CC(=C(O)c1ccc(Cl)cc1Cl)c1nc2cc(Cl)ccc2c(=O)[nH]1`: “inactive”.
For the compound `C=CC(O)CCCCC` (stereo not given), the Potency result was “inactive”.
Same read-out and setting: next, `C=C(C)[C@@H]1CC[C@@H](C)C[C@@H]1O`: “inactive”.
Turning to `Cc1cc(Cn2cnc3c2C[C@@H](C(=O)O)N(C(=O)C(c2ccccc2)c2ccccc2)C3)ccc1N`, the Potency entry is “inactive”.
The same measure, in the same setting: under `COc1ccc(-c2oc3ccccc3c(=O)c2O)cc1` stands “inactive”; under `CCOc1ccc(O)cc1`, “inactive”.
Turning to `C[C@]12CC[C@H](O)CC1=CCC1C2CC[C@@]2(C)C1C[C@@H](O)[C@@H]2O` (stereo not given in full), the Potency entry was “inactive”.
On to `Nc1ncnc2c1ncn2[C@@H]1O[C@H](COP(=O)(O)OP(=O)(O)OC[C@H]2OC(O)[C@H](O)[C@@H]2O)[C@@H](O)[C@H]1O` (stereo not given in full), for which the Potency entry is “inactive”.
In the case of `CC/C=C\C[C@H](O)/C=C/C=C\C/C=C\C/C=C\CCCC(=O)O`, the activity change, negative = inhibition is -0.193% [at 0.757 µM] (inactive).
Consider `CC1(C)C(N(O)C(=O)Nc2ccc(Cl)cc2)N(c2ccc(Cl)cc2)C(=O)N1CC(=O)NN=CC=Cc1ccc([N+](=O)[O-])o1` (stereo not given), for which the Potency entry was “inactive”.
Still for that read-out and setting: under `COc1ccc2[nH]cc(CCO)c2c1` stands “inactive”; under `O=C(/C=C/c1ccccc1)OC/C=C/c1ccccc1`, “inactive”.
On the same count and under the same terms, next, `COC(=O)C1=COC(O[C@H]2OC(CO)[C@H](O)C(O)C2O)[C@H]2C1C(=O)C[C@@H]2C` (stereo not given in full): “inactive”; `Cc1ccc(C(C)(C)O)cc1`: “inactive”; `O=c1ccc2ccc(O[C@@H]3O[C@H](CO[C@@H]4OC[C@](O)(CO)[C@H]4O)[C@@H](O)[C@H](O)[C@H]3O)cc2o1`: “inactive”.
Still for that read-out and setting: next, `OC[C@H]1O[C@@H](O[C@@H]2OC=C[C@H]3[C@H](O)[C@@H]4O[C@]4(CO)[C@@H]23)[C@H](O)[C@@H](O)[C@@H]1O`: “inactive”; `COc1cc(CCC(C)=O)ccc1O`: “inactive”; `CC(=O)C1CCC2C3CCC4=CC(=O)C=CC4(C)C3CCC12C` (stereo not given): “inactive”.
Regarding `N#C/C(=C\c1ccc(-c2cc(Cl)ccc2Cl)o1)C(=O)Nc1cccc2ncccc12`, the Potency result is “inactive”.
For the compound `CCCCCCCCCC(C)=O`, the Potency result is “inactive”.
The same measure, in the same setting: under `CC1=C[C@H]2OC(=O)[C@@H](C)[C@H]2C[C@@H]2[C@H]1C[C@@H](O)[C@@]2(C)O` stands “inactive”; under `CCCCCCCC1CCC(=O)O1` (stereo not given), “inactive”; under `CS(=O)(=O)N1CCN(Cc2cc3nc(-c4cccc5[nH]ncc45)nc(N4CCOCC4)c3s2)CC1`, 1.72 µM (active).
With `O=C(NC(Cc1ccccc1)C(=O)O)c1ccccc1` (stereo not given), the Potency entry was “inactive”.

The next assay can be described thus: qHTS for Inhibitors of the Functional Ribonucleoprotein Complex (vRNP) of Lassa (LASV) Arenavirus: Viability assay - alamar blue signal for LASV Primary Screen (AID 1347083). Further: nearly all actives have a fitted effect of over 80% in size. To be noted: cell viability, alamar blue fluorescence (LASV minigenome counter-screen); series mostly up to 57.5 µM.
As for `O=C(CCCCO)CCCCCCCC[C@H]1N[C@H](CO)[C@H](O)[C@@H]1O[C@@H]1O[C@H](CO)[C@@H](O)[C@H](O)[C@H]1O`, the Potency entry is “inactive”.
`C=C[C@@]1(C)CC(=O)[C@]2(O)[C@@]3(C)[C@@H](O)CCC(C)(C)[C@@H]3[C@H](OC(C)=O)[C@H](O)[C@@]2(C)O1`: the Potency result is “inactive”.
With `CC[C@H](C)/C=C(C)/C=C/C(=O)Cc1cc(O)c(C)c(O)c1C=O`, the Potency entry was “inactive”.
Take `CC(C)=CCC/C(C)=C/COc1c2ccoc2cc2oc(=O)ccc12`: the Potency entry was “inactive”.
Still for that read-out and setting: under `C[N+](C)(C)C[C@H](O)CC(=O)[O-]` stands “inactive”; under `O=C1Nc2ccc(Cl)cc2C(C#CC2CC2)(C(F)(F)F)O1` (stereo not given), “inactive”; under `COc1cc2c(c(OC)c1CC=C(C)C)C[C@H](c1ccc(O)cc1O)CO2`, “inactive”.
For `CC(C)COC(=O)c1ccccc1`, the Potency result is “inactive”.
Still for that read-out and setting: next, `COc1cc(/C=C/C(=O)OC[C@H]2O[C@H](OC3(CO)OC(CO)C(O)C3O)[C@H](O)[C@@H](O)[C@@H]2O)ccc1O` (stereo not given in full): “inactive”; `CCCCCc1cccc(=O)o1`: “inactive”; `O=c1c(O)c(-c2ccccc2O)oc2cc(O)cc(O)c12`: “inactive”.
As for `COC(C)(C)[C@@H](O)COc1c2ccoc2cc2oc(=O)ccc12`, the Potency result was “inactive”.
Still for that read-out and setting: under `Cc1cc(O)cc(O[C@H]2OC(CO)[C@H](O)[C@@H](O)[C@H]2O)c1` (stereo not given in full) stands “inactive”; under `C#CCCC[C@@H]1OC(=O)CNC(=O)C([C@@H](C)CC)NC(=O)[C@@H]2CCCN2C(=O)C([C@@H](C)CC)OC(=O)[C@H](Cc2ccccc2)N(C)C(=O)[C@H](C(C)C)NC(=O)C1(C)C` (stereo not given in full), “inactive”; under `COC(=O)[C@@]1(C)CC[C@]2(C)CC[C@@]3(C)C(=CC(=O)C4[C@@]5(C)CC[C@H](O)C(C)(C)[C@@H]5CC[C@]43C)[C@H]2C1` (stereo not given in full), “inactive”.
Still for that read-out and setting: next, `CC1(C)OC(=O)C=C[C@]2(C)[C@H]3CC[C@@]4(C)[C@H](c5ccoc5)OC(=O)[C@H]5O[C@]54[C@]3(C)C(=O)C[C@@H]12`: “inactive”; `N#CC(=C(O)c1ccc(Cl)cc1Cl)c1nc2cc(Cl)ccc2c(=O)[nH]1`: “inactive”; `C=CC(O)CCCCC` (stereo not given): “inactive”.
On the same count and under the same terms, next, `C=C(C)[C@@H]1CC[C@@H](C)C[C@@H]1O`: “inactive”.
As to `Cc1cc(Cn2cnc3c2C[C@@H](C(=O)O)N(C(=O)C(c2ccccc2)c2ccccc2)C3)ccc1N`, the Potency result was “inactive”.
On the same count and under the same terms, next, `COc1ccc(-c2oc3ccccc3c(=O)c2O)cc1`: “inactive”; `CCOc1ccc(O)cc1`: “inactive”; `C[C@]12CC[C@H](O)CC1=CCC1C2CC[C@@]2(C)C1C[C@@H](O)[C@@H]2O` (stereo not given in full): “inactive”.
Same read-out and setting: next, `Nc1ncnc2c1ncn2[C@@H]1O[C@H](COP(=O)(O)OP(=O)(O)OC[C@H]2OC(O)[C@H](O)[C@@H]2O)[C@@H](O)[C@H]1O` (stereo not given in full): “inactive”.
In the case of `CC/C=C\C[C@H](O)/C=C/C=C\C/C=C\C/C=C\CCCC(=O)O`, the activity change, negative = reduced viability was 19.4% [at 0.757 µM] (inactive).
As for `CC1(C)C(N(O)C(=O)Nc2ccc(Cl)cc2)N(c2ccc(Cl)cc2)C(=O)N1CC(=O)NN=CC=Cc1ccc([N+](=O)[O-])o1` (stereo not given), the Potency result is “inactive”.
Still for that read-out and setting: under `COc1ccc2[nH]cc(CCO)c2c1` stands “inactive”; under `O=C(/C=C/c1ccccc1)OC/C=C/c1ccccc1`, “inactive”; under `COC(=O)C1=COC(O[C@H]2OC(CO)[C@H](O)C(O)C2O)[C@H]2C1C(=O)C[C@@H]2C` (stereo not given in full), “inactive”.
With `Cc1ccc(C(C)(C)O)cc1`, the Potency result is “inactive”.
Still for that read-out and setting: next, `O=c1ccc2ccc(O[C@@H]3O[C@H](CO[C@@H]4OC[C@](O)(CO)[C@H]4O)[C@@H](O)[C@H](O)[C@H]3O)cc2o1`: “inactive”; `OC[C@H]1O[C@@H](O[C@@H]2OC=C[C@H]3[C@H](O)[C@@H]4O[C@]4(CO)[C@@H]23)[C@H](O)[C@@H](O)[C@@H]1O`: “inactive”.
Same read-out and setting: next, `COc1cc(CCC(C)=O)ccc1O`: “inactive”.
As for `CC(=O)C1CCC2C3CCC4=CC(=O)C=CC4(C)C3CCC12C` (stereo not given), the Potency entry was “inactive”.
On the same count and under the same terms, under `N#C/C(=C\c1ccc(-c2cc(Cl)ccc2Cl)o1)C(=O)Nc1cccc2ncccc12` stands “inactive”; under `CCCCCCCCCC(C)=O`, “inactive”; under `CC1=C[C@H]2OC(=O)[C@@H](C)[C@H]2C[C@@H]2[C@H]1C[C@@H](O)[C@@]2(C)O`, “inactive”.
Regarding `CCCCCCCC1CCC(=O)O1` (stereo not given), the Potency entry is “inactive”.
Consider `CS(=O)(=O)N1CCN(Cc2cc3nc(-c4cccc5[nH]ncc45)nc(N4CCOCC4)c3s2)CC1`, for which the Potency was 968 nM (active).
On to `O=C(NC(Cc1ccccc1)C(=O)O)c1ccccc1` (stereo not given), for which the Potency entry is “inactive”.
